Screens from PubChem.
Only a selection was taken, and hits are over-represented in it overall.
TSG101-PTAP inh = blocks PTAP/TSG101 interaction to inhibit HIV-1 budding; Potency, µM (top dose mostly 115 µM), inactives show top-dose activity change, negative = inhibition, most hits filed as inhibitors; 340,000 tested, under 10 active; Fluorescence polarization, FITC-PTAP peptide / Tsg101 binding; Q99816; active = well fitted inhibition curve with a large enough effect in the main read-out, with a control signal flat, not every such curve was filed as active; inconclusive = small, poorly fitted or top-dose-only effect, or effect the other way, or a change in a side signal; inactive = no such curve, though single readings can be large or run the other way; note: % of control where 0% means no effect
Target sequence (Q99816 whole entry, looked up): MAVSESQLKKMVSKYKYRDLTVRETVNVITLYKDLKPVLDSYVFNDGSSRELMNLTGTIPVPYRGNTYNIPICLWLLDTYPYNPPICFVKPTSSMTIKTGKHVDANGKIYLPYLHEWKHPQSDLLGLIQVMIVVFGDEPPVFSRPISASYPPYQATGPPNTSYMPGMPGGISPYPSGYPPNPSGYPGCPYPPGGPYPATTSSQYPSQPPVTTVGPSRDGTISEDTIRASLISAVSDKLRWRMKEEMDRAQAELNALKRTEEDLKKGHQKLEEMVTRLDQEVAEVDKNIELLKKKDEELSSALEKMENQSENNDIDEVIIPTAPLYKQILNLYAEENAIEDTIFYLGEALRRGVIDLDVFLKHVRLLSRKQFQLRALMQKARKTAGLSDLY
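Steps: Tsg101 binding domain dispensed (10 uM final), compounds pinned in DMSO, FITC-labeled PTAP-motif peptide added (50 nM final); after 20 min binding at room temperature, polarization measured.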
Epigenetic derep = epigenetic control regulation, reporter derepression | murine LDR cells, GFP reporter derepression, 30 h | Potency, µM (titrated, usually from 53.9 µM), for the others: at the top dose GFP activation, usual class: activators | actives 0.2% (n = 280,000); note: % of control where 0% means no effect; nearly all actives have a fitted effect of over 60% in size
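In this reporter-derepression format, murine cells bearing a silenced integrated CMV-GFP locus incubate with test compound (30 h, 37 C), then are washed and imaged; fluorescent objects of 20–120 um count as induced cells.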
PINK1 expr mod = PINK1 expression modulation; Potency, µM (highest dose often 76.6 µM), for inactives: at the highest dose activation (PINK1 increase), most hits filed as activators; AID 624263; PINK1 immunofluorescence, high-content cytometry, 24 h; actives 0.2% (n = 410,000); active = well fitted activation curve with a large enough effect; inconclusive = small, poorly fitted or top-dose-only effect; cell line not stated here; note: % of control where 0% means no effect; nearly all actives have a fitted effect of over 65% in size
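Cells are seeded, rested 12 hours, then given compound at five concentrations or DMSO for 24 hours. After fixation, blocking and antibody staining, PINK1 amount and mitochondrial localization are scored; CCCP serves as control.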
HttQ103 aggreg = reduces HttQ103-GFP aggregates in PC12 cells; Potency, µM (series often up to 46.1 µM), for inactives: top-dose activity change, negative = inhibition, usual class: inhibitors; actives 1.1% (n = 220,000); PC12 HttQ103-GFP aggregates, Acumen cytometry, 40 h; AID 1688; note: % is set by controls: 0 for no effect and ±100 for the full control effect; nearly all actives have a fitted effect of over 60% in size
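Ecdysone-promoter PC12 model expressing HTT exon 1 Q103 fused to GFP, induced by tebufenozide at 100 nM final. Compounds titrated; aggregates sized 1–25 µm scored on a 488 nm laser cytometer.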
HTT ATP protect = Huntington cell model cytoprotection by ATP luminescence; PC12 HTT-Q103 induced, cytoprotection, ATP luminescence, 40 h; Potency, µM (highest dose often 56.4 µM), for inactives: cytoprotection (ATP increase), hits mostly activators; actives 0.14% (n = 230,000); note: % of control where 0% means no effect; nearly all actives have a fitted effect of over 45% in size
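Quantitative HTS on tebufenozide-induced (100 nM) PC12 cells expressing HTTQ103 exon 1–GFP; compounds tested as a concentration series; survival measured via cellular ATP.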
Anesthetic bind = candidate novel general anesthetic via apoferritin binding; P02791; actives 0.074% (n = 350,000); Potency, µM (top dose mostly 77.5 µM), for the others: at the highest dose activity change, negative = displacement, usual class: inhibitors; apoferritin/1-aminoanthracene competitive binding, fluorescence; AID 485281; note: % is set by controls: 0 for no effect and ±100 for the full control effect; nearly all actives have a fitted effect of over 20% in size
Target sequence (P02791 2-175 limits assumed): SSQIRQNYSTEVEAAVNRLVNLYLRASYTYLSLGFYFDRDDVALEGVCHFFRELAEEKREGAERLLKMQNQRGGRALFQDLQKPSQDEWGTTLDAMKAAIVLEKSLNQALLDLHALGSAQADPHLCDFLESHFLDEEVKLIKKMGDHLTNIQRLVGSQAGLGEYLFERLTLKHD
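Read-out: endpoint 1-AMA fluorescence, excitation 380 nm and emission 535 nm, after compounds sit 10 min at room temperature with 10 uM horse-spleen apoferritin in 50% saturated 1-AMA/PBS. Values come from four-parameter Hill fits.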
Numbers without * were called inactive; ? = inconclusive; · = no result shown; [ ] = dose if it differs, or a comment. Unless noted, calls come from the whole dose curve; as a rule, active = well fitted curve in the direction sought with a large enough effect; inconclusive = small, poorly fitted or top-dose-only effect, or another doubt; inactive = no such curve, though single readings can be large; an effect the other way counts as inactive or inconclusive. Potency is the fitted concentration of half-maximal effect.

SMILES	TSG101-PTAP inh	Epigenetic derep	PINK1 expr mod	HttQ103 aggreg	HTT ATP protect	Anesthetic bind
O=C(COC(=O)COc1ccc(Cl)cc1Cl)NC1CC1	-6.8%	·	2.6%	·	·	·
COc1ccccc1-c1nnc(Sc2nc([N+](=O)[O-])nn2C)o1	-4.5%	-0.1%	-5.0%[38.3 µM]	·	17.8µM*	-13.1%
CCCn1c(/C=N/Nc2nc3ccccc3[nH]2)nc2ccccc21	1.5%	?	12.3%	15.8µM*	-9.2%[10 µM]	-14.3%
N#C/C(=C/c1ccc(O)cc1)c1nc(-c2ccc(-c3ccccc3)cc2)cs1	·	11.2µM*	17.7%	·	·	-17.9%
CCN=c1scc(-c2ccc3c(c2)NC(=O)CO3)n1N=C1CCCC1	-3.5%	2.0%	1.8%	11.2µM*	-42.7%	?
COc1cc2nc(/C=C/c3ccc(N(C)C)cc3)sc2cc1SC	?	11.2µM*	5.8%	?	17.2%[10 µM]	0.0%
FC(F)C(F)(F)C(F)(F)C(F)(F)c1cc(-c2ccccc2)n[nH]1	-8.5%	3.0%	?	10.8%	-8.5%	14.1µM*
Cc1cc(C)c(S(=O)(=O)NCc2csc(-c3ccccc3)n2)c(C)c1	·	-4.0%	-0.8%	·	·	-0.4%
CC(C)c1ccc(CNCCSc2nnnn2C)cc1	·	1.1%	0.1%	·	·	-8.2%
COc1ccc2c(c1)CCc1cnc(-n3ncc(C(=O)N(C)CC4CCCN(C)C4)c3C)nc1-2 (centres undefined)	·	·	-0.8%	·	·	·
O=[N+]([O-])c1ccc(N=Nc2ccc(O)cc2O)cc1	-3.6%	-7.6%	?	1.26µM*	-146.9%	-22.1%
Cc1oc(-c2ccccc2NC(=O)c2ccsc2)nc1CN(C)CC1CC=CCC1 (centres undefined)	·	·	0.5%	·	·	·
CCCN(c1ccc(OCC)cc1)c1ncnc2nc[nH]c12	2.6%	-1.6%	0.8%	11.2µM*	6.1%[10 µM]	-5.1%
O=c1c(Br)c(Br)cnn1-c1ccccc1	-0.2%	2.2%	-0.7%	5.62µM*	-97.1%[10 µM]	-18.2%
Cc1cnc(SCc2ccccn2)nc1C1CCCN(Cc2ccsc2)C1 (centres undefined)	·	·	1.5%	·	·	·
O=C(C1CCCN(S(=O)(=O)c2cccc3nonc23)C1)N1CCN(c2ccccc2Cl)CC1 (centres undefined)	3.8%	1.2%	-1.0%	-24.5%	·	-12.2%
CCN(c1ccccc1)S(=O)(=O)c1nnc(NC(=O)COc2cccc(C)c2)s1	·	8.91µM*	0.8%	·	·	-8.5%
CCn1c2ccc(OC)cc2c2nc3ccccc3nc21	-3.4%	-2.0%	-1.6%	-6.9%	2.8%[10 µM]	?
Cn1cnc([N+](=O)[O-])c1S(=O)(=O)Oc1ccccc1	-5.3%	·	0.0%	·	·	·
CCCn1nc([N+](=O)[O-])c(C(C#N)c2nc3ccccc3s2)c(Cl)c1=O (centres undefined)	?	0.1%	?	·	12.6µM*	?
CCCCNc1c(-c2ccc(Sc3ccc(OC)cc3)cc2)nc2cc(C)ccn12	0.9%	·	28.2µM*	·	·	·
O=C1NC(=O)C(Cc2ccccc2)(C2CCN(Cc3cccn3-c3cccnc3)CC2)N1 (centres undefined)	·	·	0.1%	·	·	·
COc1ccc(C2C3=C(CC(C)(C)CC3=O)Oc3ncn(Cc4ccccc4)c(=N)c32)cc1 (centres undefined)	-3.4%	-4.4%	43.2%[38.3 µM]	-18.9%	3.98µM*	-17.8%
COc1cc(/C=C(\C#N)c2nc3ccccc3[nH]2)cc(Cl)c1OCc1ccccc1Cl	·	11.2µM*	?	·	·	-16.6%
Oc1ccc(N=Nc2ccccc2)cc1	-0.5%	·	3.6%	·	·	?
SMILES	TSG101-PTAP inh	Epigenetic derep	PINK1 expr mod	HttQ103 aggreg	HTT ATP protect	Anesthetic bind
Cc1ccc(/C=C2/NC(=O)N(Cc3ccccc3F)C2=O)s1	?	3.55µM*	11.7%	39.3%	-46.1%	-5.9%
CSc1nc(C(=O)N2CCc3c(cnc(C)c3CNC(=O)c3ccc4c(c3)OCO4)C2)cs1	·	·	0.0%	·	·	·
COCc1c(C(=O)NC2CCOC(C)(C)C2)cnn1-c1nccc(-c2cccs2)n1 (centres undefined)	·	·	-0.9%	·	·	·
CCCCCCN1C=CC(=C2C(=O)c3ccccc3C2=O)C=C1	8.3%	1.2%	?	24.4%[9.22 µM]	-80.5%[10 µM]	-7.5%
Nc1nnc(CSCc2ccccc2Cl)s1	0.3%	0.9%	-0.3%	24.6%[9.22 µM]	29.9%[10 µM]	?
O=C(c1ccncc1)N1CCC2(CCC(CNC(=O)C3(N4CCOCC4)CCCCC3)O2)CC1 (centres undefined)	·	·	0.8%	·	·	·
O=C(C1CCCN(S(=O)(=O)c2cccc3nonc23)C1)N1CCC(Cc2ccccc2)CC1 (centres undefined)	1.7%	0.6%	-0.3%	35.5µM*	-38.9%	?
Cc1ccccc1NC(=S)NCc1ccccc1	-0.1%	1.1%	-2.1%	?	5.62µM*	4.4%
CCCC(=O)NC1CC(=O)N(c2ccc3c(c2)OCCO3)C1 (centres undefined)	·	9.7%	-0.6%	·	·	1.1%
Clc1ccc(-c2nnc(CSc3nnc(-c4cccs4)n3Cc3ccccc3)o2)cc1	-6.2%	1.1%	0.6%	?	·	-11.4%
O=C(NCCN1CCOCC1)c1cnn(-c2nccc(-c3cc4ccccc4o3)n2)c1C1CC1	·	·	4.9%	·	·	·
Cc1ccc(N2C(=O)NC3(CCCCC3)C2=O)cc1	-6.6%	1.5%	1.4%	-1.9%[9.22 µM]	-24.7%	-10.6%
COc1cccc(/C=N/NC(=O)c2cc3c(OC)cccc3[nH]2)c1OC	-1.0%	-1.1%	9.7%	11.3%	-2.7%[10 µM]	-9.6%
NC(C(=O)O)C(O)c1ccc(O)c(O)c1 (centres undefined)	·	·	·	-14.2%	-80.7%	·
O=C(O)c1cccc(Nc2nc3ccccc3nc2NS(=O)(=O)c2cccs2)c1	-6.2%	·	0.8%	·	·	11.1%
O=C(C1CCC(CNS(=O)(=O)c2cccc3nsnc23)CC1)N1CC=C(c2ccccc2)CC1 (centres undefined)	0.2%	-2.4%	-0.1%	8.91µM*	-36.3%	?
Cc1nc(NCCN2CCOCC2)c2oc3ccccc3c2n1	-2.9%	-4.8%	-0.6%	-9.2%	-7.6%	-6.6%
CC(=O)NC(Cc1c(F)c(F)c(F)c(F)c1F)C(=O)NCC(N)C(=O)c1ccccc1 (centres undefined)	·	·	0.7%	·	·	·
Cc1ccc(-c2nn(-c3ccccc3)cc2/C=N/NC(=O)c2ccc(Br)o2)cc1	-1.6%	1.2%	2.3%	7.08µM*	-41.7%	-17.7%
CCN(CC)c1ncnc2ccc(Br)cc12	-1.5%	-1.8%	-1.8%	12.6µM*	15.2%	-20.7%
COc1cccc(/C=N/NC(=O)c2cc3c(OC)cccc3[nH]2)c1O	-3.1%	0.0%	39.8µM*	2.24µM*	-86.8%[10 µM]	3.9%
